Inconclusive results are not listed. Activity calls are given as the source filed them. How the source made its calls, unless noted: active means hit-call score of the fitted dose curve at least 0.9, where 1 is the maximum; inactive means score below 0.9.
Tests used:
[1] = target: Retinoic acid receptor RXR-alpha (Homo sapiens) (UniProt P19793); test: ATG_RXRa_TRANS: Attagene TRANS-FACTORIAL HepG2 Assay for human Retinoid X Receptor alpha (RXRa) (AID 2283012; active means hit-call score of the fitted dose curve at least 0.9, where 1 is the maximum)
Sequence of Retinoic acid receptor RXR-alpha (Homo sapiens) (P19793 whole entry, looked up, the tested form may be a part): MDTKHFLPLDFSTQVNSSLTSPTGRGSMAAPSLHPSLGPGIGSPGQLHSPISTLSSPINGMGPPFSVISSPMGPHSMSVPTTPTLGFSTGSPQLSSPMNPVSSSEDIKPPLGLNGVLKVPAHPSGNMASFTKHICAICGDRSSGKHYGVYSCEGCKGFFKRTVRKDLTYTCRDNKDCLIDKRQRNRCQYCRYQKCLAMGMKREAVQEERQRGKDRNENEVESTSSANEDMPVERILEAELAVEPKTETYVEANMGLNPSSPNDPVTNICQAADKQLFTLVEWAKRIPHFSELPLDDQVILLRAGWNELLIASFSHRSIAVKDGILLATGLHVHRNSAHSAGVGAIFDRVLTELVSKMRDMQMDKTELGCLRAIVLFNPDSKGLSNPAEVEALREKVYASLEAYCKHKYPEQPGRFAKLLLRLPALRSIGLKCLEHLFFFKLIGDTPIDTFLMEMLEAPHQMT
Method in brief: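 Transient transfection of human HepG2 with multiple GAL4-UAS reporter constructs; 24 h compound exposure; total RNA isolated, reverse-transcribed, PCR-amplified, 6-FAM labelled, HpaI-cut, resolved by capillary electrophoresis. Positive-direction fit versus DMSO.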

[2] = target: human Thyroid Receptor alpha (THRa1), THRA (gene 7067) (UniProt P10827); test: ATG_THRa1_TRANS: Attagene TRANS-FACTORIAL HepG2 Assay for human Thyroid Receptor alpha (THRa1) (AID 2283014; active means hit-call score of the fitted dose curve at least 0.9, where 1 is the maximum)
Sequence of human Thyroid Receptor alpha (THRa1), THRA (gene 7067) (P10827 whole entry, looked up, the tested form may be a part): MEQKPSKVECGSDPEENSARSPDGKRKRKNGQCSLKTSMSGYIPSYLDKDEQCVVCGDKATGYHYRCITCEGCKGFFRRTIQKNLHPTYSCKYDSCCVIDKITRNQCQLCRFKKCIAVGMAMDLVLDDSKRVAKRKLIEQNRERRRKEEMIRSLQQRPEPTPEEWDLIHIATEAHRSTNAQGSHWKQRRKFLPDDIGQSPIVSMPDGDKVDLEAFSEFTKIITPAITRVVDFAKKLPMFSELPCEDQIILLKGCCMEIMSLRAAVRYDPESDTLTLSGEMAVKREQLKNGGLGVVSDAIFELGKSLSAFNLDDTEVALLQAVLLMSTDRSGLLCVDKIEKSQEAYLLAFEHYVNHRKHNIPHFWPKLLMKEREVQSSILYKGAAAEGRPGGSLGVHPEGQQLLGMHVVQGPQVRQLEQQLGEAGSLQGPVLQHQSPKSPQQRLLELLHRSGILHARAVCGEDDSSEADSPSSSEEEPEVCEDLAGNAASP
Method in brief: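 First, HepG2 cells receive multiple GAL4-UAS reporter units and the chimeric receptor. They are then dosed for 24 h, after which RNA is reverse-transcribed, amplified, labelled, HpaI-cut and sized by capillary electrophoresis; gain relative to DMSO is scored.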

[3] = target: human Vitamin D Receptor (VDR), VDR (gene 7421) (UniProt P11473); test: ATG_VDR_TRANS: Attagene TRANS-FACTORIAL HepG2 Assay for human Vitamin D Receptor (VDR) (AID 2283022; active means hit-call score of the fitted dose curve at least 0.9, where 1 is the maximum)
Sequence of human Vitamin D Receptor (VDR), VDR (gene 7421) (P11473 whole entry, looked up, the tested form may be a part): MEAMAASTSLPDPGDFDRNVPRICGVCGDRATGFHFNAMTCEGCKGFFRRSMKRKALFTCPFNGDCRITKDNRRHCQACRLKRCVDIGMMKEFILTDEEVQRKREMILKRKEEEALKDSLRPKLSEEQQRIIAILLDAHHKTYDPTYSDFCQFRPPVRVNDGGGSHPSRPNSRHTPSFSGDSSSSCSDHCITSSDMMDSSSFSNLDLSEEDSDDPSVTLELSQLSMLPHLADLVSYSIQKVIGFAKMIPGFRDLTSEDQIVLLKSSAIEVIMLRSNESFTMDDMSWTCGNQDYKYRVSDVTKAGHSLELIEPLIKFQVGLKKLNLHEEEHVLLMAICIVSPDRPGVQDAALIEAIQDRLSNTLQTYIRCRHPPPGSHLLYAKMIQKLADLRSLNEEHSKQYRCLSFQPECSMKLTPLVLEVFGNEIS
Method in brief: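 Fluorescence of labelled reporter cDNA fragments, resolved by capillary electrophoresis, gives mRNA induction after 24 h treatment of HepG2 cells carrying transfected Gal4-fusion reporter units. Activity is fitted in the positive direction with DMSO as baseline.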

[4] = read-out: E-selectin (Homo sapiens) (UniProt P16581); test: BSK_3C_Eselectin: BioMAP Diversity Plus: 3C Assay for Eselectin Biomarker Activity (AID 2283015); details: primary human endothelial cells (HUVEC); actives raise or lower the signal
Method in brief: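 Human vascular endothelium from umbilical vein is exposed to test chemicals for 24 h. E-selectin levels are read by ELISA and compared with DMSO controls.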

[5] = read-out: Interleukin-1 alpha (IL1a), IL1A (gene 3552); test: BSK_BE3C_IL1a: BioMAP Diversity Plus: BE3C Assay for Interleukin-1 alpha (IL1a) Biomarker Activity (AID 2283016); details: primary human bronchial epithelial cells; actives raise or lower the signal
Method in brief: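 BE3C primary human bronchial epithelium; cpd 24 h; IL-1a by ELISA; bidirectional fit vs DMSO; parallel SRB (0.1% SRB, 10% TCA fix, 560 nm) for cytotoxicity.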

[6] = read-out: Monocyte Chemoattractant Protein-1 (MCP1), CCL2 (gene 6347); test: BSK_3C_MCP1: BioMAP Diversity Plus: 3C Assay for Monocyte Chemoattractant Protein-1 (MCP1) Biomarker Activity (AID 2283017); details: primary human endothelial cells (HUVEC); actives raise or lower the signal
Method in brief: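 Endothelial cells from human umbilical vein are dosed with chemical, cultured 24 h, then assayed for MCP-1 by ELISA; both increases and decreases are modelled against DMSO controls.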

[7] = read-out: Monocyte Chemoattractant Protein-1 (MCP1), CCL2 (gene 6347); test: BSK_4H_MCP1: BioMAP Diversity Plus: 4H Assay for Monocyte Chemoattractant Protein-1 (MCP1) Biomarker Activity (AID 2283018); details: primary human endothelial cells (HUVEC); actives raise or lower the signal
Method in brief: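 ELISA read-out of MCP-1 from human vascular endothelial primary cells taken at 24 hours after compound exposure. Activity was fitted in both directions relative to DMSO, which served as negative control.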

[8] = read-out: Human Leukocyte Antigen - DR isotype (HLADR), HLA-DRA (gene 3122); test: BSK_3C_HLADR: BioMAP Diversity Plus: 3C Assay for Human Leukocyte Antigen - DR isotype (HLADR) Biomarker Activity (AID 2283019); details: primary human endothelial cells (HUVEC); actives raise or lower the signal
Method in brief: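 Endothelial cells from human umbilical vein are treated with test chemical; after 24 h, HLA-DR levels are measured by ELISA. Data are fitted in both directions using DMSO as the baseline.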

[9] = read-out: Interleukin-8 (IL8), CXCL8 (gene 3576); test: BSK_3C_IL8: BioMAP Diversity Plus: 3C Assay for Interleukin-8 (IL8) Biomarker Activity (AID 2283020); details: primary human endothelial cells (HUVEC); actives raise or lower the signal
Method in brief: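 ELISA read-out of IL-8 from human umbilical vein endothelium, measured 24 h after chemical dosing. Activity is expressed relative to DMSO negative control, with both increases and decreases fitted.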

[10] = read-out: Monokine induced gamma interferon (MIG), CXCL9 (gene 4283); test: BSK_3C_MIG: BioMAP Diversity Plus: 3C Assay for Monokine induced gamma interferon (MIG) Biomarker Activity (AID 2283021); details: primary human endothelial cells (HUVEC); actives raise or lower the signal;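 on AC50: MIG protein level measured by immunoassay in the treated endothelial cultures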
Method in brief: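 Read-out is ELISA detection of MIG on human umbilical vein endothelial cells, taken 24 h after dosing. Gain or loss of signal was scored relative to DMSO controls using bidirectional curve fitting.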

[11] = BSK_3C_SRB: Viability Assessment in the BioMAP Diversity Plus: 3C Assay (AID 2283023); details: primary human endothelial cells (HUVEC);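 further: fitted both ways against DMSO so a hit may be signal rise or drop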
Method in brief: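 Cells were dosed with chemical, cultured 24 h, fixed with 10% TCA, stained with 0.1% SRB and read at 560 nm. Human umbilical vein endothelium was used; DMSO served as negative control and baseline.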

[12] = read-out: Matrix Metallopeptidase 1 (MMP1), MMP1 (gene 4312); test: BSK_BE3C_MMP1: BioMAP Diversity Plus: BE3C Assay for Matrix Metallopeptidase 1 (MMP1) Biomarker Activity (AID 2283024); details: primary human bronchial epithelial cells; actives raise or lower the signal
Method in brief: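 Human bronchial epithelial cells (BE3C system) exposed to compound for 24 h; MMP1 then quantified by ELISA. Activity was fitted in both directions relative to DMSO.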

[13] = BSK_3C_Vis: BioMAP Diversity Plus: 3C Assay for Morphology Visualization (AID 2283025); details: primary human endothelial cells (HUVEC);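 further: fitted both ways so gain or loss versus DMSO counts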;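 on AC50: light microscopy image of cell morphology used as background control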
Method in brief: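 Chemicals were added to primary human umbilical vein endothelium, cells were incubated 24 h, and morphology was then visualized by light microscopy. Gain or loss of signal was fitted bidirectionally relative to DMSO.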

[14] = read-out: Pselectin, SELP (gene 6403); test: BSK_4H_Pselectin: BioMAP Diversity Plus: 4H Assay for Pselectin Biomarker Activity (AID 2283026); details: primary human endothelial cells (HUVEC); actives raise or lower the signal
Method in brief: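 ELISA read-out of P-selectin on human umbilical vein endothelium after 24 h of dosing. Values derive from bidirectional fitting relative to DMSO. Parallel SRB protein staining flagged overt cytotoxicity.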

[15] = BSK_4H_SRB: Viability Assessment in the BioMAP Diversity Plus: 4H Assay (AID 2283027); details: primary human endothelial cells (HUVEC);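 further: cells exposed to compound for 24 h before staining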;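 on AC50: curves fitted both ways versus DMSO so AC50 may be loss or gain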
Method in brief: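 Human umbilical vein endothelial cells, 24 h after chemical dosing; total protein measured by 0.1% sulforhodamine B staining after 10% TCA fixation, read at 560 nm. Bidirectional fitting against DMSO.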

[16] = BSK_BE3C_SRB: Viability Assessment in the BioMAP Diversity Plus: BE3C Assay (AID 2283028); details: primary human bronchial epithelial cells;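 on AC50: fitted both ways so AC50 may mark signal gain or loss versus DMSO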
Method in brief: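 Overt cytotoxicity was assessed as total protein in confluent human primary bronchial epithelial cultures 24 h after chemical addition, using 0.1% sulforhodamine B staining read at 560 nm.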

[17] = read-out: Thrombomodulin, THBD (gene 7056); test: BSK_3C_Thrombomodulin: BioMAP Diversity Plus: 3C Assay for Thrombomodulin Biomarker Activity (AID 2283029); details: primary human endothelial cells (HUVEC); actives raise or lower the signal
Method in brief: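 Read-out is ELISA of thrombomodulin on human umbilical vein endothelium 24 h after chemical dosing. Gain or loss of signal is scored relative to DMSO. Overt cytotoxicity is checked in parallel cultures by sulforhodamine B staining.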

[18] = read-out: Urokinase-type plasminogen activator receptor (uPAR), PLAUR (gene 5329); test: BSK_4H_uPAR: BioMAP Diversity Plus: 4H Assay for Urokinase-type plasminogen activator receptor (uPAR) Biomarker Activity (AID 2283030); details: primary human endothelial cells (HUVEC); actives raise or lower the signal
Method in brief: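 Chemicals are dosed onto human vascular endothelial primary cells (umbilical vein). After 24 h, uPAR is read by ELISA. Gain or loss of signal is fitted relative to DMSO.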

[19] = read-out: Vascular endothelial growth factor receptor 2 (Homo sapiens) (UniProt P35968); test: BSK_4H_VEGFRII: BioMAP Diversity Plus: 4H Assay for Vascular endothelial growth factor receptor 2 (VEGFR2) Biomarker Activity (AID 2283031); details: primary human endothelial cells (HUVEC); actives raise or lower the signal;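 on AC50: cell-surface VEGFR2 protein level quantified by ELISA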
Method in brief: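 VEGFRII levels on human vascular endothelial primary cells were determined by ELISA at 24 hours post-dosing, with gain- or loss-of-signal fitted against DMSO controls.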

[20] = target: human Retinoid X Receptor beta (RXRb), RXRB (gene 6257) (UniProt P28702); test: ATG_RXRb_TRANS: Attagene TRANS-FACTORIAL HepG2 Assay for human Retinoid X Receptor beta (RXRb) (AID 2283013; active means hit-call score of the fitted dose curve at least 0.9, where 1 is the maximum)
Sequence of human Retinoid X Receptor beta (RXRb), RXRB (gene 6257) (P28702 whole entry, looked up, the tested form may be a part): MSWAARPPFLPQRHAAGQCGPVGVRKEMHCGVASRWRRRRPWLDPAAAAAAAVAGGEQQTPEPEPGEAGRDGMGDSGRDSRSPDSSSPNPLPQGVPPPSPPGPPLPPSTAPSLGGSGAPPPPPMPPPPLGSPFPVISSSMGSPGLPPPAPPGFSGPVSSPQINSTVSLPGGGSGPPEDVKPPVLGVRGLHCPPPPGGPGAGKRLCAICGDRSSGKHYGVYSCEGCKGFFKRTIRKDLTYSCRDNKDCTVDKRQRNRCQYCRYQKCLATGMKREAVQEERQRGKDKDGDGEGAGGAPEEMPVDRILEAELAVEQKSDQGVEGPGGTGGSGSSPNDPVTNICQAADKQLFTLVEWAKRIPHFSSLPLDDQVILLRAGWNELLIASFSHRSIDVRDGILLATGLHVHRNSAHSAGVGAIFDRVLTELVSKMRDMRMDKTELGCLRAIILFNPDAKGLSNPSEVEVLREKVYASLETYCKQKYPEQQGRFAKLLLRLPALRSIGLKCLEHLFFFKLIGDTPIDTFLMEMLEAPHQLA
Method in brief: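 Transfect HepG2 with GAL4-UAS multi-reporter constructs (chimeric NR-Gal4, TRANS format); dose compound 24 h; isolate RNA, RT-PCR, FAM primer extension, HpaI digest; quantify by capillary electrophoresis; positive direction vs DMSO.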

Measured: AC50

Sequence of E-selectin (Homo sapiens) (P16581 whole entry, looked up): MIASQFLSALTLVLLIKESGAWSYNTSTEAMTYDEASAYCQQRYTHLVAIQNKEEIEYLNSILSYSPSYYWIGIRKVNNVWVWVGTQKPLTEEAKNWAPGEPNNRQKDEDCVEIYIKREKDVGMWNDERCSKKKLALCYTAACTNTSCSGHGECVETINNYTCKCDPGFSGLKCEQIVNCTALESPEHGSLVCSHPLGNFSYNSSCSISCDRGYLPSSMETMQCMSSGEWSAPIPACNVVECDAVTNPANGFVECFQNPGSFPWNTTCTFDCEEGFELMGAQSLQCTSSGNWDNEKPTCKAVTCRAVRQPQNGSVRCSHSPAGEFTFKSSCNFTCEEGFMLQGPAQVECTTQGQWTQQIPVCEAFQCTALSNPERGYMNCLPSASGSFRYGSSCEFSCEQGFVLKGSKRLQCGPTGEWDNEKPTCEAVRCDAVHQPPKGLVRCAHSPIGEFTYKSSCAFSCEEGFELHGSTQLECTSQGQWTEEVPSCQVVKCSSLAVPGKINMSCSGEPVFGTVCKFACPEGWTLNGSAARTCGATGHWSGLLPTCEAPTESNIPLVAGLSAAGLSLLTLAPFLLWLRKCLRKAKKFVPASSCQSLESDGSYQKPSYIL

CCCCCCCCN1CCCC1=O
inactive: [1] | [2] | [3]

CCCCN(CCCC)C(=O)N(CCCC)CCCC
active: [4] 6.65 µM | [5] 8.05 µM | [6] 8.46 µM | [7] 6.41 µM | [8] 6.8 µM | [9] 4.98 µM | [10] 12.5 µM | [11] 7.99 µM | [12] 20 µM | [13] 2.98 µM | [14] 12.2 µM | [15] 8.59 µM | [16] 7.45 µM | [18] 7.82 µM | [19] 23.7 µM
inactive: [1] | [2] | [3] | [17]

Cc1ccc(OC(=O)c2ccccc2O)cc1
inactive: [1] | [2] | [3]

Cc1c(C2(c3cc(Br)c(O)c(Br)c3C)OS(=O)(=O)c3ccccc32)cc(Br)c(O)c1Br
inactive: [1] | [2] | [3]

CC(C)(N=C=O)c1cccc(C(C)(C)N=C=O)c1
not listed: [2] | [3] | [20]
inactive: all other assays above

C[C@H]1C[C@@H](O)CC(C)(C)C1
inactive: [1] | [2] | [3]

CC(=O)CC(=O)Nc1ccccc1
inactive: [1] | [2]

CCCCSCCCC
inactive: [1] | [2]

CCCN(CCC)S(=O)(=O)c1ccc(C(=O)O)cc1
inactive: [1] | [3]

CCCC(O)C(O)CO (stereo not drawn)
inactive: [1] | [2] | [3]

Cc1[nH]c(=O)c(C#N)cc1-c1ccncc1
inactive: [1] | [2]

CCCCCc1ccco1
inactive: [1] | [3]

CC(=O)O[C@@H]1CC2CCC1(C)C2(C)C (stereo partly drawn)
inactive: [1] | [3]

CCN(CCC#N)c1ccc(N=Nc2ccc([N+](=O)[O-])cc2)cc1
inactive: [1] | [3]

CN1CCOCC1
inactive: [1] | [3]

CC(C)(C)OC(=O)c1ccc(O)cc1
inactive: [1] | [3]

CN(C)C(=S)SC(=S)N(C)C
active: [4] 19.9 µM | [5] 30.9 µM | [6] 31.4 µM | [7] 29.5 µM | [8] 31.2 µM | [9] 3.95 µM | [11] 19.9 µM | [13] 39.2 µM | [15] 19.9 µM
not listed: [1]
inactive: all other assays above

From PubChem BioAssay (EPA / NIEHS)
